Compound activity (PubChem BioAssay)
The list is not random: actives were taken first. Their share in the collection is about 5.4%.
Vaccinia mCherry – vaccinia inhibition (mCherry reporter) | Vaccinia virus mCherry reporter infection, fluorescence | Potency, µM (series often up to 36.5 µM), for inactives: at the highest dose activity change, negative = inhibition, actives largely listed as inhibitors | hit rate 0.63% among 310,000; calls by dose curve; tested in A549 cells; note: nearly all actives have a fitted effect of over 35% in size
Sm TGR block – inhibitors of Schistosoma mansoni thioredoxin glutathione reductase; hit rate 3% among 360,000; AID 485364; Q962Y6; Potency, µM (top dose mostly 114 µM), without a hit: top-dose activity change, negative = inhibition, most hits filed as inhibitors; purified TGR, DTNB reduction, TNB absorbance 405 nm; active = well fitted inhibition curve with a large enough effect; inconclusive = small, poorly fitted or top-dose-only effect; inactive = no such curve, though single readings can be large or run the other way; note: nearly all actives have a fitted effect of over 60% in size
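TGR 20 nM + NADPH 100 uM (dispensed conc.), cpd preinc 15 min RT; start with NADPH (500 uM addition) then DTNB (15 mM addition). Kinetic TNB absorbance, 405 nm filter. Four-parameter Hill fit across titration.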
VACV Venus inh – vaccinia inhibition (Venus reporter); Vaccinia virus Venus reporter expression, fluorescence; Potency, µM (top dose mostly 36.5 µM), for the others: at the highest dose activity change, negative = inhibition, actives largely listed as inhibitors; hit rate 0.46% among 330,000; AID 720580; calls by dose curve; tested in A549 cells; note: nearly all actives have a fitted effect of over 30% in size
LASV entry inh – Lassa virus entry inhibition; hit rate 1.2% among 300,000; Potency, µM (titrated, usually from 37.9 µM), for inactives: at the top dose activity change, negative = inhibition, usual class: inhibitors; Lassa virus pseudotype entry inhibition, cell reporter; AID 540256; calls by dose curve; tested in HEK293 cells; note: nearly all actives have a fitted effect of over 50% in size
Marburg entry inh – Marburg virus entry inhibition; hit rate 1.8% among 300,000; Potency, µM (titrated, usually from 37.8 µM), for the others: top-dose activity change, negative = inhibition, usual class: inhibitors; Marburg virus pseudotyped entry inhibition, cell reporter; calls by dose curve; tested in HEK293 cells
FMDV inh – antivirals against foot and mouth disease virus | AID 1159524 | hit rate 1.2% among 410,000 | FMDV antiviral cell-based qHTS | Potency, µM (highest dose often 57.9 µM), for inactives: top-dose activity change, negative = inhibition, actives largely listed as inhibitors; calls by dose curve; tested in HEK293T cells; note: read-out not given here; nearly all actives have a fitted effect of over 45% in size
The depositor's hits bear a star; i = inactive; ? = inconclusive; . = not tested or not shown; [ ] = another dose, or the depositor's remark. % is set by controls: 0 for no effect and ±100 for the full control effect; potency is the fitted concentration of half-maximal effect.

SMILES | Vaccinia mCherry | Sm TGR block | VACV Venus inh | LASV entry inh | Marburg entry inh | FMDV inh
Cc1ccc2[nH]c(=O)c(CN(Cc3ccccc3)Cc3nnnn3C3CCCC3)cc2c1 | ? | -4% | -4% | -38% | 18µM* | 35%
Cc1cc(C)nc(S/C=C/C(=O)c2ccc(F)cc2)n1 | . | 0.71µM* | . | . | . | .
OC(CNCCc1ccc(Cl)cc1)COc1ccc2ccccc2c1 (centres undefined) | -18% | 6% | -19% | -1% | ? | -11%
O=C1C(Cl)=C(NS(=O)(=O)c2ccc([N+](=O)[O-])cc2)C(=O)c2ccccc21 | -2% | 0.89µM* | 16% | ? | ? | ?
O=C(OCc1cccc(F)c1)c1ccc2c(c1)-c1ccccc1C2=O | -25% | -25% | -21% | ? | -1% | 30%
Cc1ccc(S(=O)(=O)n2nc(OC(=O)c3cccs3)cc2N)cc1 | -3% | -24% | -13% | 4% | -2% | 0%
COc1ccc(S(=O)(=O)NCC(c2ccco2)N2CCN(c3ccc(F)cc3)CC2)cc1C (centres undefined) | -22% | 4% | -19% | ? | . | -25%
O=C(Nc1ccc(CN2CCOCC2)cc1)c1cc2ccccn2n1 | -18% | -7% | -17% | 6.5µM* | ? | -66%
S=C(NCc1cccs1)Nc1cc(Cl)cc(Cl)c1 | -23% | 11µM* | -21% | -5%[46.1 µM] | ? | 1%
O=C(NNc1ccc([N+](=O)[O-])cc1)c1ccco1 | . | -1% | . | . | . | -7%
Cc1ccc(C(CC(=O)N2CCOCC2)c2ccco2)cc1 (centres undefined) | . | 28µM* | . | 0% | -5% | -16%
O=C(Nc1ccccc1)c1ccc(NCc2ccco2)c(S(=O)(=O)N2CCOCC2)c1 | . | 32µM* | . | ? | 6% | -4%
COc1cc(OC)c2nc(-c3cc4c(c(OC)c3)OCCN(C(=O)C(C)c3n[nH]c(=O)c5ccccc35)C4)cc(C)c2c1 (centres undefined) | i | . | -12% | . | . | -9%
NS(=O)(=O)c1ccc(NC(NC(=O)c2cccnc2)C(Cl)(Cl)Cl)cc1 (centres undefined) | . | -8% | . | . | . | -17%
O=c1c2ccccc2nc(/C=C/c2ccc(Br)cc2)n1CCO | 14%[7.34 µM] | . | -12%[7.34 µM] | ? | ? | -22%
C=CCn1c(O)c(CN2CCCCC2)c(C)c(C#N)c1=O | i | 13µM* | 3% | -8%[46.1 µM] | -16%[46.1 µM] | 8%
O=C(NC1CCCC1)c1cc(COc2ccc3ncccc3c2)on1 | . | 13% | . | . | . | ?
O=C(Nc1nnc(-c2ccco2)o1)c1ccc2ccccc2c1 | -3% | -5% | -13% | ? | 14µM* | 55%
Fc1cccc(F)c1/C=N/NC(=S)Nc1cccnc1 | -6% | 2% | 1% | 5% | -8%[46.1 µM] | 7%
COc1cccc(Cn2c(OC[C@H]3CCCO3)nc3c2c(=O)n(C)c(=O)n3C)c1 | . | . | . | . | 16% | .
Cn1c(SCc2cccc([N+](=O)[O-])c2)nc2c(c1=O)SCC2 | ? | 0% | -8% | ? | ? | 28µM*
COc1ccccc1N(CC(=O)NC1CCCC1)S(=O)(=O)c1ccc(C)cc1 | -10% | -17% | -13% | ? | -10% | 3%
COc1ccc(NC(=O)CCc2nc(C3=CCN(Cc4cccc(Cl)c4)CC3)no2)c(OC)c1 | -28% | 2% | -22% | 18%[46.1 µM] | . | ?
COc1ccc(OCC(=O)N2CCN(c3nnc(-c4ccccc4)c4ccccc34)CC2)cc1 | . | 0% | . | ? | ? | ?
Cc1ccc(S(=O)(=O)c2nc(S(C)(=O)=O)sc2N(C)C)cc1 | -16%[1.46 µM] | 25µM* | 11µM* | -29% | 9% | 68%
SMILES | Vaccinia mCherry | Sm TGR block | VACV Venus inh | LASV entry inh | Marburg entry inh | FMDV inh
Cc1sc2c(c1C)c(=O)n(-c1cccc(C(F)(F)F)c1)c(=O)n2Cc1ccc(F)cc1 | -18% | 0% | -27% | 10%[46.1 µM] | -14%[46.1 µM] | -11%
O=C(Nc1ccn(Cc2ccccc2F)n1)c1ccc(COc2ccc(Br)cc2)cc1 | . | 11% | . | -29% | 7.3µM* | ?
N#CCC1(O)C(=O)N(Cc2ccccc2)c2ccccc21 (centres undefined) | 3% | . | -2% | . | . | -7%
CC(=O)Nc1ccc(NC(=O)c2cnn(-c3ccccc3)c2C2CCN(C(=O)OC(C)(C)C)CC2)cc1 | 4% | 5µM* | 0% | -39%[46.1 µM] | -16%[46.1 µM] | -28%
O=C(OCC(F)(F)F)c1cccc(COc2ccc3ccccc3c2)c1 | . | 7% | ? | ? | 1.3µM* | ?
COc1ccc(CN2CCN(Cc3ccccc3)CC2)c(OC)c1 | -17% | 0% | -17% | -19%[14.3 µM] | 18µM* | -13%
COc1ccc2c(c1)CCc1cnc(-n3ncc(C(=O)NCCCc4ccncc4)c3C)nc1-2 | ? | . | -23% | . | . | ?
Cc1ccc2cn[nH]c2c1NC(=S)NC(=O)c1ccccc1 | . | 14µM* | . | -4% | 10% | -22%
COC(=O)CCSc1cc(NCCOC(C)=O)c([N+](=O)[O-])c2nonc12 | -7% | -8% | -17% | 2% | ? | 35µM*
CC(=O)Oc1ccccc1[C@@H]1OCCN1C(C)=O | . | . | . | . | 2% | .
CC1CC(C)CN(C(=O)COC(=O)/C=C/c2ccco2)C1 (centres undefined) | -12% | . | -10% | 11% | ? | 23%
Cc1cc(C(C)(C)C)oc1C(=O)N(CC(=O)NC1CCCC1)c1cccc(C(F)(F)F)c1 | ? | -13% | ? | ? | 23µM* | .
O=S(=O)(c1ccc(NC(=S)NC2CC2)cc1)N1CCOCC1 | i | 16µM* | -6% | -12% | 0%[46.1 µM] | 27%
CCOC(=O)c1c(Oc2ccc(C(=O)OC)cc2)nnc(-c2ccccc2)c1-c1ccccc1 | -10% | 3% | -1% | ? | ? | ?
Cc1ccc(Cl)cc1Nc1nc(-c2sc(NC(=O)c3ccco3)nc2C)cs1 | ? | 9% | ? | . | . | 1%
O=C(N/N=C/c1ccccn1)c1cc(-c2ccc(Cl)s2)[nH]n1 | 13µM* | -8% | -22% | -15%[46.1 µM] | -17%[46.1 µM] | -2%
CC(C)(C)c1ccc(OCCCN2CCCC2)cc1 | . | 7% | . | . | . | -3%
CCN1C(=O)c2ccccc2S(=O)(=O)c2ccc(C(=O)NCc3ccccc3)cc21 | -3% | 9% | -1% | -13%[46.1 µM] | ? | -6%
CN(C)Cc1cc(O)c(CN(C)C)cc1O | . | 2.5µM* | . | . | . | -12%
COC(=O)c1nnn(CC(=O)Nc2c(C)cccc2C)c1N | 2% | -2% | 6% | ? | ? | 7%
COc1ccc(-c2nnc(COc3ccc4ccccc4c3)o2)cc1OC | . | 2% | . | 21µM* | ? | -19%
CCn1nc(C)c(CN2Cc3ccccc3OC(c3ccccc3OC)C2)c1C (centres undefined) | -13% | . | -5% | . | . | 0%
CCOc1ccc(C(=O)CCN2CCCCCC2)cc1 | . | 0.32µM* | -16% | ? | -8% | 0%
